Screens (PubChem)
A selection: hits, their analogues and other compounds. The true share with any hit is near 13%.
USP30 inh: inhibitors of human USP30 deubiquitinase; inhibition, % at 25 µM; Ubiquitin carboxyl-terminal hydrolase 30 (Homo sapiens), Q70CQ3; purified USP30, Ub-rhodamine cleavage fluorescence; 47,000 tested, 5.3% active
USP17 inh: inhibitors of human USP17 deubiquitinase; inhibition, % at 50 µM; purified USP17, Ub-rhodamine cleavage fluorescence, 3 h; Ubiquitin carboxyl-terminal hydrolase 17-like protein 5 (Homo sapiens), A8MUK1; 47,000 tested, 6.5% active
USP7 inh: inhibitors of human USP7 deubiquitinase. AID 1645854, 2021. inhibition, % at 20 µM. purified USP7, Ub-rhodamine cleavage fluorescence. Ubiquitin carboxyl-terminal hydrolase 7 (Homo sapiens), Q93009. 47,000 tested, 0.3% active
Target sequence (Q93009 whole entry, looked up): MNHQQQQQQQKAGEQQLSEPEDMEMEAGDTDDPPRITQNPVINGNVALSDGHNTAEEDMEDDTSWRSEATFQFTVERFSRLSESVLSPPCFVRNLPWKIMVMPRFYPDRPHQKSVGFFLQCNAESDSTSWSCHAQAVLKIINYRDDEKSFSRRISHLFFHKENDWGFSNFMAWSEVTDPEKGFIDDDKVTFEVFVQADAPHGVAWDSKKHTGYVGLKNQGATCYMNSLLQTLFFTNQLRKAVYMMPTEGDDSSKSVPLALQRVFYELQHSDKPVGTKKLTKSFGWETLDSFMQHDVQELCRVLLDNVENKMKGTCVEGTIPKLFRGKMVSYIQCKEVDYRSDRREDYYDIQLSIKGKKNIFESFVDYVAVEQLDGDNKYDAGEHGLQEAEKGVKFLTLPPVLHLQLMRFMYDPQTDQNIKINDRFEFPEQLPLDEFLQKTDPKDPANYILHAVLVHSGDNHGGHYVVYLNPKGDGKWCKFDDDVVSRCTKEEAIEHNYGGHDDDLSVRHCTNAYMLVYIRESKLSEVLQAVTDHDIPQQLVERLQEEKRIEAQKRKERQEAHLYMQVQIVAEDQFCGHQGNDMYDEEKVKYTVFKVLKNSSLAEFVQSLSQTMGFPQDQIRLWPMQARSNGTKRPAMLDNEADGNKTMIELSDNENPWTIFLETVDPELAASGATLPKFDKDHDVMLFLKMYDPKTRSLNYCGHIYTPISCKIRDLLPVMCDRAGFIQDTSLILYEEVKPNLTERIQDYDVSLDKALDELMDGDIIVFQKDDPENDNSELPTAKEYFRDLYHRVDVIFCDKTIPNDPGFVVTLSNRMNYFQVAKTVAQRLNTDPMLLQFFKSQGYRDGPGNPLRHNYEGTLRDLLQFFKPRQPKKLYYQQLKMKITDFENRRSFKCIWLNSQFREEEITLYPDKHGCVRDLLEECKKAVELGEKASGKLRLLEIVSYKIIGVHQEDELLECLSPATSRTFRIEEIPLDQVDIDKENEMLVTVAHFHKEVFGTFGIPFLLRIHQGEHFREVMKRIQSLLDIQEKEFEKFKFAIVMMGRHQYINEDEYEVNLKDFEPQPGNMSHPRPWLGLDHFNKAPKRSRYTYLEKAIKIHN
USP10 inh: inhibitors of human USP10 deubiquitinase; 47,000 tested, 1.1% active; purified USP10, Ub-rhodamine fluorescence, 60 min; AID 1645856, 2021; Ubiquitin carboxyl-terminal hydrolase 10 (Homo sapiens), Q14694; inhibition, % at 20 µM
USP28 inh: inhibitors of human USP28 deubiquitinase; Ubiquitin carboxyl-terminal hydrolase 28 (Homo sapiens), Q96RU2; purified USP28, Ub-rhodamine cleavage fluorescence, 30 min; inhibition, % at 25 µM; 47,000 tested, 3% active; AID 1645857, 2021
USP8 block: inhibitors of human USP8 deubiquitinase. inhibition, % at 20 µM. 47,000 tested, 4.2% active. Ubiquitin carboxyl-terminal hydrolase 8 (Homo sapiens), P40818. purified USP8, Ub-rhodamine cleavage fluorescence, 30 min
Of the large screens only hits and unclear results are named; the others gave an inactive call. Rule as the data show it: active = inhibition above about 30%; inactive = the rest.

CC(C)COc1ccc(C(=O)Oc2ccc(-n3cnnn3)cc2)cc1	USP8 block 37.5
COc1ccc(C2CC(=O)N(CC(=O)c3ccccc3)c3ccccc3S2(=O)=O)cc1OC (centres undefined)	none
Cc1sc(NC(=O)c2cnc3ccccc3n2)nc1-c1ccc(F)c(F)c1	none
O=C(CCCCn1c(=O)c2ccccc2n(CC(=O)Nc2ccc(F)cc2)c1=O)NCCc1ccccc1	USP17 inh 46.7
CCN1C(=O)Cc2cc(NS(=O)(=O)c3cc(C)ccc3OC)ccc21	USP17 inh 47
CNC(=O)c1sc2nccnc2c1C1CCN(C(=O)c2ccncc2)CC1	none
O=C(Cc1ccc(-c2ccccc2)cc1)Nc1ccccc1F	none
CC(C)NC(=O)c1[nH]nc2c1COc1ccccc1-2	none
COc1ccc(CC(=O)Nc2ccccc2-c2nc3ccccc3[nH]2)cc1OC	USP30 inh 50, USP17 inh 76
Cc1ncc2c(n1)CCN(S(=O)(=O)c1ccccc1)C2	none (no result: USP30 inh, USP28 inh)
O=C(CN1C=NC2=NS(=O)(=O)c3ccccc3N21)Nc1cc(F)ccc1F	USP17 inh 76.5
COCCOC(=O)C1=C(C)Nc2nc3ccccc3n2C1c1ccc(OC)cc1OC (centres undefined)	none
Cc1nc2cccnc2n1C1CCN(C(=O)c2cc3cc(Cl)ccc3[nH]2)C1 (centres undefined)	USP30 inh 54, USP17 inh 31, USP28 inh 42
OC1(CN2CCCCC2Cn2cncn2)CCCCC1 (centres undefined)	none
COc1ccccc1NC(=O)CNC(=O)c1nn(-c2ccc(OC)c(OC)c2)c(=O)c2ccccc12	USP17 inh 68.2
COCCNC(=O)CN1C(=O)c2ccccc2Sc2ccc(C(=O)N3CCCC3)cc21	none
CCOc1ccc(NS(=O)(=O)c2ccc(NC(=O)Nc3ccccc3)cc2)cc1	USP30 inh 83, USP10 inh 34, USP28 inh 49, USP8 block 45
Cc1nc(-c2cc(S(=O)(=O)N3CCCCC3)c(C)s2)no1	none
Cc1ccc2nc(NC(=O)C3CC(=O)N(Cc4ccccc4)C3)sc2c1 (centres undefined)	USP8 block 31
CN1CCN(c2ccc(-c3nc(-c4ccc(F)cc4)no3)nn2)CC1	none
COc1ccc(CNC(=O)CC(c2cccc(F)c2)n2cccc2)cc1 (centres undefined)	USP30 inh 34.7
CC(C)C(=O)Nc1nc2ccc(CCC(=O)Nc3ccc(F)cc3F)cc2s1	USP30 inh 33
Cc1ccc(C2=NC3(CCN(C(=O)c4ccc5cc[nH]c5c4)CC3)ON2)cc1	none
CCS(=O)(=O)c1ccccc1C(=O)N1CCN(c2nc3ccc(F)cc3s2)CC1	none
Cc1cc(C)c2c(N3CCCC3)nc(C(=O)N3CCN(C)CC3)nc2n1	none
COc1ccc(CN2CC[C@H]3[C@H]2CCN3C(=O)c2cnn(C)c2)cc1	none
Nc1c(C(=O)NCC2CCCO2)nnn1-c1ccccc1Cl (centres undefined)	USP8 block 32.1
CSCc1cc(NCc2ccccc2)nc(-c2ccncc2)n1	USP30 inh 40.6
Cc1ccc(Nc2ncc(C(=O)NCC3COc4ccccc4O3)c3ccccc23)cc1Cl (centres undefined)	none
N#Cc1ccccc1NC(=O)Cc1cccc2ccccc12	none
Cc1cccc(CC(=O)Nc2nnc3n2CCCS3)c1	none
O=C(C1CCC1)N1CCc2cc(S(=O)(=O)N3CCOCC3)ccc21	none
Cc1cccc(OCC(=O)NCc2cc(-c3ccccc3F)on2)c1	USP30 inh 42, USP17 inh 42
COc1cccc(OC)c1C(=O)Nc1cccc(-c2ccc(N3CCN(C)CC3)nn2)c1	USP17 inh 41.4
Cc1ccc(CSc2ccc3nnc(-c4cccnc4)n3n2)cc1	none (no result: USP30 inh, USP28 inh)
CN1C(=O)N[C@@H](c2ccc(C(=O)O)cc2)[C@@H]2CCCO[C@@H]21	none
O=C1NCCN(C(=O)CCn2ccccc2=O)CC1Cc1ccc(-c2ccccc2)cc1 (centres undefined)	USP8 block 42
CC(NS(=O)(=O)c1cccc(Cl)c1)C(=O)O (centres undefined)	USP30 inh 30.3
COc1ccc(-c2nc3ccccc3o2)cc1NC(=O)Cc1ccc(OC)c(OC)c1	none
CC(Nc1ccccc1Oc1ccccc1)C(=O)N1CC(=O)Nc2ccccc21 (centres undefined)	USP28 inh 37
CCCCCCCCCCCCCCCCCC(=O)N[C@@H]1C[C@@H](O)[C@@H](O)NC(=O)[C@@H]2[C@@H](O)[C@@H](C)CN2C(=O)[C@H]([C@@H](C)O)NC(=O)[C@H]([C@H](O)[C@@H](O)c2ccc(O)cc2)NC(=O)[C@@H]2C[C@@H](O)CN2C(=O)[C@H]([C@@H](C)O)NC1=O	USP30 inh 49.4, USP28 inh 38.3
CCOC(=O)CC(NC(=O)CCc1c(C)nc2c(c1C)c(=O)n(C)c(=O)n2C)c1ccc(C)cc1 (centres undefined)	USP30 inh 31
CC(C)CCCCCCCCCCCC(=O)O	USP30 inh 47, USP17 inh 43, USP10 inh 30
CCc1nn2c(S(=O)(=O)N3CCCCCC3)c(C)nc2s1	none
Cc1ccc(-c2noc(CNc3ccc(Oc4ccccc4)cc3)n2)cc1	USP8 block 79
O=C(COC(=O)c1ccc(F)c(S(=O)(=O)N2CCOCC2)c1)NC1CCCCC1	none
COc1ccc(NC(=O)c2[nH]nc3c2CCc2ccccc2-3)c(OC)c1	none
Cc1ccc(CNCc2cc3c(-c4ccc(F)cc4)nn(-c4ccccc4)c3[nH]c2=O)cc1	USP8 block 45
COCCN(C(=O)Cc1ccccc1)c1nc(-c2ccc(OC)cc2)cs1	none
O=C(Nc1cccc(Cl)c1)c1[nH]nc2c1COc1ccccc1-2	USP8 block 75
COc1ccc(C(=O)NCCn2ccc3ccccc32)cc1	none
N#Cc1cccc(NC(=O)c2[nH]nc3c2COc2ccccc2-3)c1	USP10 inh 41, USP8 block 72
CCn1ncc(-c2ccnc3cc(C(=O)N4CCN(Cc5ccc(F)cc5)CC4)nn23)c1C	USP8 block 60
CC1(C)Cc2c(sc3nc(-c4ccccc4)nc(SCC(=O)Nc4ccc(Br)cc4)c23)CO1	none
O=C(Cn1nnc2ccccc21)N1CCCCC1c1ccn[nH]1 (centres undefined)	none
COc1ccc(CN(C(=O)c2cc3ccccc3oc2=O)c2ccccn2)cc1OC	none
COc1cc(Cl)c(C)cc1NC(=O)c1nc(-c2ccncc2)no1	USP30 inh 34, USP17 inh 40
COc1cc(/C=C/C(=O)OCC(=O)Nc2ccc([N+](=O)[O-])cc2OC)ccc1O	USP30 inh 65.5, USP7 inh 33.6, USP10 inh 50.8, USP28 inh 84.3, USP8 block 54.9 (no result: USP17 inh)
O=S(=O)(c1ccc(F)cc1)N1CCN(c2nnnn2-c2ccccc2)CC1	none
